For five compounds, growth results are on record in PubChem BioAssay (NCI).

The structures appear in SMILES notation. Compounds without any hit were thinned out: in the full panel of roughly 83,000, 20% have a hit.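 Cells were grown in 96-well plates and exposed to the test compound at a single concentration for 48 hours; results are reported as percent growth, with values below 10 considered active.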 A number with no mark means an inactive call. Active and inactive are the calls of the source.

Test systems include NCI/ADR-RES ovarian; BT-549 breast; MDA-MB-435 melanoma; SW-620 colon; MCF7 breast; HCT-116 colon; HCC-2998 colon; KM12 colon.
What all share (experiment): NCI-60 one-dose screen, 48 h (100 = growth as untreated, 0 = no growth, -100 = all killed)
Holding throughout (conditions): 10 µM unless noted

Regarding `CC(=O)OC1CCC2C3CCC4=C/C(=N/OC(=O)c5ccc(N(CCCl)CCCl)cc5)CCC4(C)C3CC(C)C12` (centres undefined), the growth with NCI/ADR-RES ovarian was -13.2% (active); in the test on BT-549 breast, 110%; in the test with MDA-MB-435 melanoma it was 78.3%; with SW-620 colon it was 83.4%; with MCF7 breast, 99.3%; with HCT-116 colon, 54.6%. Besides, the results for the growth in the test with HCC-2998 colon and with KM12 colon were 98.6% and 73.6%, respectively.

With `CCCCCCCC(=O)OCC(=O)[C@]1(O)Cc2c(O)c3c(c(O)c2[C@@H](OC2CC(N)C(O)C(C)O2)C1)C(=O)c1c(OC)cccc1C3=O` (some centres undefined), the growth is 50.7% with NCI/ADR-RES ovarian; -84% (active) in the test with BT-549 breast; -80.5% (active) with MDA-MB-435 melanoma; -62.5% (active) in the test with SW-620 colon; -94.4% (active) in the test with MCF7 breast; -73.4% (active) with HCT-116 colon. Moreover, the growth in the test with HCC-2998 colon is -90.1% (active); in the test with KM12 colon it was -96.2% (active).

For the compound `CCCCCCCCCCCCCC[P+](CCCCCC)(CCCCCC)CCCCCC`, the growth with NCI/ADR-RES ovarian was -10.5% (active); in the test with MDA-MB-435 melanoma, -81% (active); with SW-620 colon, -86.3% (active); in the test on MCF7 breast, -51.8% (active); with HCT-116 colon it was -70.8% (active); in the test on HCC-2998 colon, -24.4% (active). The growth in the test on KM12 colon was -100% (active).

For `C=CC[PH+](c1ccccc1)c1ccccc1.C=CC[PH+](c1ccccc1)c1ccccc1.[Cl][Pt][Cl]`, the growth in the test on NCI/ADR-RES ovarian was 97%; with BT-549 breast, 78%; in the test on MDA-MB-435 melanoma it was 64.9%; with SW-620 colon, 2.38% (active); in the test on MCF7 breast it was 31.9%; in the test with HCT-116 colon it was 3.92% (active). Moreover, the growth in the test on HCC-2998 colon is 94.9%; in the test with KM12 colon, 77.8%.

For `C[C@@H]1C[C@@]2(C)[C@@H](CC[C@@H]3[C@@H]2CC[C@]2(C)C(=O)CC[C@@H]32)CC1=O`, the growth was 102% in the test with NCI/ADR-RES ovarian; 112% in the test with BT-549 breast; 90% with MDA-MB-435 melanoma; 99.7% in the test with SW-620 colon; 99.9% in the test on MCF7 breast; 69.3% with HCT-116 colon. Besides, the growth in the test on HCC-2998 colon was 109%; with KM12 colon, 115%.
